Assay in all cases: peptide microarray binding signal (635 nm), min-max normalized on array (fraction of array maximum); higher = stronger binding
The target of assay [1] is T1, HaloTag-ATRX ADD domain (163-292).
T1 chain: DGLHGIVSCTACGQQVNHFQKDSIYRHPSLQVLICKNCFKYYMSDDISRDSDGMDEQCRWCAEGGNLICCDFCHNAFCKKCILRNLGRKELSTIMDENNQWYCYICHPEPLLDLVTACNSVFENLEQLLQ
The method in brief: (§1)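 Arrays carried histone 13-mer peptide–cellulose conjugates printed in triplicate on nitrocellulose alongside a Cy3 tracer. After overnight blocking at 4°C, they were incubated for 1 h at 4°C with biotin-labelled HaloTag reader fusions (10 nM to 1 μM) plus streptavidin-Alexa Fluor 647, or with rabbit histone antibodies (1:10,000 to 1:2,000) plus anti-rabbit Alexa 647. Scanning on an Axon GenePix 4000B used 635 nm for signal and 532 nm for misprints. The binding signal reported is each triplicate's mean spot intensity after per-library min-max scaling.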

Assay [2] deals with HaloTag-ING2 PHD (mouse Ing2 200-280). The method in brief: as §1
For assay [3], the target named is anti-H3K4me3 antibody ab8580. Summed up:
as §1

In assay [4] the target is anti-H3K9me3 antibody ab8898. The method in brief: as §1
[5] abbreviates: peptide region: H3 50-62, peptide modifications: H3K56me3, binder concentration: 1:2,000 dilution.
[6] abbreviates: peptide region: H3 50-62, peptide modifications: H3K56me3, binder concentration: 1:10,000 dilution.
[7] abbreviates: peptide region: H3 30-42, peptide modifications: H3K37ac, binder concentration: 1:2,000 dilution.
The mark [8] stands for this setting: peptide region: H3 30-42, peptide modifications: H3K37ac, binder concentration: 1:10,000 dilution.
[9] abbreviates: peptide region: H3 50-62, peptide modifications: H3K56me3 H3S57ph, binder concentration: 1:2,000 dilution.
The mark [10] stands for this setting: peptide region: H3 50-62, peptide modifications: H3K56me3 H3S57ph, binder concentration: 1:10,000 dilution.
Setting [11] is: peptide region: H3 30-42, peptide modifications: H3T32ph, binder concentration: 1:2,000 dilution.
Where [12] appears, read: peptide region: H3 30-42, peptide modifications: H3T32ph, binder concentration: 1:10,000 dilution.
The mark [13] stands for this setting: peptide region: H3 30-42, peptide modifications: H3K37me1, binder concentration: 1:2,000 dilution.
Where [14] appears, read: peptide region: H3 30-42, peptide modifications: H3K37me1, binder concentration: 1:10,000 dilution.
[15] abbreviates: peptide region: H3 30-42, peptide modifications: H3T32ph H3K36me2, binder concentration: 1:2,000 dilution.
The mark [16] stands for this setting: peptide region: H3 30-42, peptide modifications: H3T32ph H3K36me2, binder concentration: 1:10,000 dilution.
Setting [17] is: peptide region: H3 50-62, peptide modifications: H3K56me1 H3S57ph, binder concentration: 1:2,000 dilution.
Where [18] appears, read: peptide region: H3 50-62, peptide modifications: H3K56me1 H3S57ph, binder concentration: 1:10,000 dilution.
The mark [19] stands for this setting: peptide region: H3 30-42, peptide modifications: H3K37me3, binder concentration: 1:2,000 dilution.
Setting [20] is: peptide region: H3 30-42, peptide modifications: H3K37me3, binder concentration: 1:10,000 dilution.
Setting [21] is: peptide region: H3 30-42, peptide modifications: H3T32ph H3K36me1, binder concentration: 1:2,000 dilution.
Where [22] appears, read: peptide region: H3 30-42, peptide modifications: H3T32ph H3K36me1, binder concentration: 1:10,000 dilution.
Where [23] appears, read: peptide region: H3 50-62, binder concentration: 1:2,000 dilution.
[24] abbreviates: peptide region: H3 50-62, binder concentration: 1:10,000 dilution.

± gives the standard deviation.

EIRRYQKSTELLI [H3 50-62 E I R R Y Q Kme3 S T E L L I]: the “peptide microarray binding signal” value in assay [1] (peptide region: H3 50-62, peptide modifications: H3K56me3, binder concentration: 50 nM) turned out to be 0.00232 ± 0.0002; in assay [1] (peptide region: H3 50-62, peptide modifications: H3K56me3, binder concentration: 500 nM), 0.0019 ± 6e-05; in assay [2] (peptide region: H3 50-62, peptide modifications: H3K56me3, binder concentration: 10 nM) it was 0.00233 ± 2.7e-05; in assay [2] (peptide region: H3 50-62, peptide modifications: H3K56me3, binder concentration: 100 nM) it was 0.002268 ± 2.2e-05; in assay [3] (setting [5]) it was 0.00259 ± 0.0002; in assay [3] (setting [6]) it was 0.00108 ± 3.8e-05. In addition, the “peptide microarray binding signal” value in assay [4] (setting [5]) turned out to be 0.0209 ± 0.0092; in assay [4] (setting [6]), 0.00986 ± 0.0031.
For PATGGVKKPHRYR [H3 30-42 P A T G G V K Kac P H R Y R], the “peptide microarray binding signal” value came out at 0.00991 ± 0.00064 in assay [1] (peptide region: H3 30-42, peptide modifications: H3K37ac, binder concentration: 50 nM); 0.0214 ± 0.0021 in assay [1] (peptide region: H3 30-42, peptide modifications: H3K37ac, binder concentration: 500 nM); 0.0263 ± 0.00079 in assay [2] (peptide region: H3 30-42, peptide modifications: H3K37ac, binder concentration: 10 nM); 0.0376 ± 0.0021 in assay [2] (peptide region: H3 30-42, peptide modifications: H3K37ac, binder concentration: 100 nM); 0.0146 ± 0.0013 in assay [3] (setting [7]); 0.014 ± 0.00079 in assay [3] (setting [8]). Also, the entries for the “peptide microarray binding signal” value in assay [4] (setting [7]) and in assay [4] (setting [8]) were 0.0131 ± 0.00032 and 0.00663 ± 0.00069, respectively.
With EIRRYQKSTELLI [H3 50-62 E I R R Y Q Kme3 Sph T E L L I], the “peptide microarray binding signal” value in assay [1] (peptide region: H3 50-62, peptide modifications: H3K56me3 H3S57ph, binder concentration: 50 nM) turned out to be 0.00122 ± 2.2e-05; in assay [1] (peptide region: H3 50-62, peptide modifications: H3K56me3 H3S57ph, binder concentration: 500 nM), 0.00224 ± 0.0003; in assay [2] (peptide region: H3 50-62, peptide modifications: H3K56me3 H3S57ph, binder concentration: 10 nM), 0.00251 ± 0.0001; in assay [2] (peptide region: H3 50-62, peptide modifications: H3K56me3 H3S57ph, binder concentration: 100 nM), 0.00142 ± 0.00012; in assay [3] (setting [9]), 0.00238 ± 0.00081; in assay [3] (setting [10]), 0.00177 ± 5e-05. In addition, the “peptide microarray binding signal” value was 0.0141 ± 0.011 in assay [4] (setting [9]) and 0.0094 ± 0.0038 in assay [4] (setting [10]).
Turning to PATGGVKKPHRYR [H3 30-42 P A Tph G G V K K P H R Y R], the “peptide microarray binding signal” value was 0.004984 ± 4.8e-05 in assay [1] (peptide region: H3 30-42, peptide modifications: H3T32ph, binder concentration: 50 nM); 0.0106 ± 0.00088 in assay [1] (peptide region: H3 30-42, peptide modifications: H3T32ph, binder concentration: 500 nM); 0.00812 ± 0.00079 in assay [2] (peptide region: H3 30-42, peptide modifications: H3T32ph, binder concentration: 10 nM); 0.0157 ± 0.0015 in assay [2] (peptide region: H3 30-42, peptide modifications: H3T32ph, binder concentration: 100 nM); 0.00115 ± 3.8e-05 in assay [3] (setting [11]); 0.001484 ± 1.4e-05 in assay [3] (setting [12]). Moreover, the “peptide microarray binding signal” value in assay [4] (setting [11]) was 0.000574 ± 2.6e-05; in assay [4] (setting [12]), 0.0011 ± 1.1e-05.
For PATGGVKKPHRYR [H3 30-42 P A T G G V K Kme P H R Y R], the “peptide microarray binding signal” value in assay [1] (peptide region: H3 30-42, peptide modifications: H3K37me1, binder concentration: 50 nM) was 0.0106 ± 0.00056; in assay [1] (peptide region: H3 30-42, peptide modifications: H3K37me1, binder concentration: 500 nM), 0.0245 ± 0.0059; in assay [2] (peptide region: H3 30-42, peptide modifications: H3K37me1, binder concentration: 10 nM), 0.0491 ± 0.0011; in assay [2] (peptide region: H3 30-42, peptide modifications: H3K37me1, binder concentration: 100 nM) it was 0.0698 ± 0.0049; in assay [3] (setting [13]) it was 0.0068 ± 0.00068; in assay [3] (setting [14]), 0.00765 ± 0.00036. In addition, the “peptide microarray binding signal” value in assay [4] (setting [13]) was 0.00234 ± 4.8e-05; in assay [4] (setting [14]), 0.00225 ± 5.4e-05.
Turning to PATGGVKKPHRYR [H3 30-42 P A Tph G G V Kme2 K P H R Y R], the “peptide microarray binding signal” value in assay [1] (peptide region: H3 30-42, peptide modifications: H3T32ph H3K36me2, binder concentration: 50 nM) worked out at 0.00313 ± 0.0002; in assay [1] (peptide region: H3 30-42, peptide modifications: H3T32ph H3K36me2, binder concentration: 500 nM), 0.00695 ± 0.00032; in assay [2] (peptide region: H3 30-42, peptide modifications: H3T32ph H3K36me2, binder concentration: 10 nM) it was 0.0113 ± 0.00095; in assay [2] (peptide region: H3 30-42, peptide modifications: H3T32ph H3K36me2, binder concentration: 100 nM), 0.0184 ± 0.00072; in assay [3] (setting [15]) it was 0.00266 ± 8.2e-05; in assay [3] (setting [16]), 0.00262 ± 0.00017. Further, the “peptide microarray binding signal” value in assay [4] (setting [15]) is 0.00142 ± 7.1e-05; in assay [4] (setting [16]), 0.00127 ± 1.3e-05.
Take EIRRYQKSTELLI [H3 50-62 E I R R Y Q Kme Sph T E L L I]: the “peptide microarray binding signal” value in assay [1] (peptide region: H3 50-62, peptide modifications: H3K56me1 H3S57ph, binder concentration: 50 nM) came to 0.00125 ± 3.7e-05; in assay [1] (peptide region: H3 50-62, peptide modifications: H3K56me1 H3S57ph, binder concentration: 500 nM), 0.00143 ± 2.3e-05; in assay [2] (peptide region: H3 50-62, peptide modifications: H3K56me1 H3S57ph, binder concentration: 10 nM), 0.00209 ± 2.4e-05; in assay [2] (peptide region: H3 50-62, peptide modifications: H3K56me1 H3S57ph, binder concentration: 100 nM), 0.00085 ± 2.5e-05; in assay [3] (setting [17]), 0.000264 ± 7.4e-06; in assay [3] (setting [18]) it was 0.000342 ± 3.8e-06. Moreover, the figures for the “peptide microarray binding signal” value in assay [4] (setting [17]) and in assay [4] (setting [18]) were 0.000861 ± 8.7e-05 and 0.000519 ± 5.6e-06, respectively.
With PATGGVKKPHRYR [H3 30-42 P A T G G V K Kme3 P H R Y R], the “peptide microarray binding signal” value came to 0.00621 ± 0.00029 in assay [1] (peptide region: H3 30-42, peptide modifications: H3K37me3, binder concentration: 50 nM); 0.00781 ± 0.00023 in assay [1] (peptide region: H3 30-42, peptide modifications: H3K37me3, binder concentration: 500 nM); 0.00949 ± 0.00038 in assay [2] (peptide region: H3 30-42, peptide modifications: H3K37me3, binder concentration: 10 nM); 0.0356 ± 0.036 in assay [2] (peptide region: H3 30-42, peptide modifications: H3K37me3, binder concentration: 100 nM); 0.00183 ± 9e-05 in assay [3] (setting [19]); 0.00234 ± 4.2e-05 in assay [3] (setting [20]). Also, the “peptide microarray binding signal” value in assay [4] (setting [19]) came to 0.00216 ± 0.00026; in assay [4] (setting [20]), 0.00185 ± 5.2e-05.
As for PATGGVKKPHRYR [H3 30-42 P A Tph G G V Kme K P H R Y R], the “peptide microarray binding signal” value in assay [1] (peptide region: H3 30-42, peptide modifications: H3T32ph H3K36me1, binder concentration: 50 nM) was 0.00552 ± 0.00021; in assay [1] (peptide region: H3 30-42, peptide modifications: H3T32ph H3K36me1, binder concentration: 500 nM), 0.00914 ± 0.00072; in assay [2] (peptide region: H3 30-42, peptide modifications: H3T32ph H3K36me1, binder concentration: 10 nM) it was 0.00871 ± 0.00013; in assay [2] (peptide region: H3 30-42, peptide modifications: H3T32ph H3K36me1, binder concentration: 100 nM), 0.0167 ± 0.0011; in assay [3] (setting [21]), 0.00193 ± 0.00024; in assay [3] (setting [22]), 0.00257 ± 0.00014. Besides, the “peptide microarray binding signal” value was 0.00118 ± 0.00016 in assay [4] (setting [21]) and 0.00144 ± 0.00011 in assay [4] (setting [22]).
With EIRRYQKSTELLI [H3 50-62 E I R R Y Q K S T E L L I], the “peptide microarray binding signal” value amounted to 0.00599 ± 0.00033 in assay [1] (peptide region: H3 50-62, binder concentration: 50 nM); 0.0144 ± 0.00044 in assay [1] (peptide region: H3 50-62, binder concentration: 500 nM); 0.00859 ± 0.00029 in assay [2] (peptide region: H3 50-62, binder concentration: 10 nM); 0.00149 ± 5.6e-05 in assay [2] (peptide region: H3 50-62, binder concentration: 100 nM); 0.00017 ± 3.2e-06 in assay [3] (setting [23]); 0.00514 ± 0.0014 in assay [3] (setting [24]). Also, the “peptide microarray binding signal” value stood at 0.00299 ± 0.00025 in assay [4] (setting [23]) and 0.00288 ± 7.4e-05 in assay [4] (setting [24]).

Values taken from the supplement of paper PMC4022240.
